A short description of the test: MRP1 drug-resistance reversers in H69AR cells – cell-based, doxorubicin co-treatment, pilot screen (AID 601). The settings on record: H69AR cells + 2 uM doxorubicin, CellTiter-Glo, 72 h; measured here: viability with 2 uM doxorubicin; at 10 µM; stronger effect = lower value.
On to `Cc1sc2ncnc(OCC(=O)N3CCN(S(=O)(=O)c4ccc(Cl)cc4)CC3)c2c1C`, for which the viability came out at 84%. With `CCOC(=O)CNS(=O)(=O)c1c(C)noc1C`, the viability was determined as 86.2%.

As to `COC(=O)c1onc(C(=O)c2ccccc2)c1C(=O)OC`, the viability was 84.4%. Next, `O=C(O)c1cccc(CN2C(=O)SC(Nc3ccccc3)C2=O)c1` (stereo not given): 94%. The value for `COC(=O)C1C(=O)c2c([nH]c(C(=O)OCCOC(C)C)c2C)CC1C` (stereo not given) was 91.6%; that for `CCOC(=O)c1c(NC(=O)CSc2nnc(-c3ccc(OC)cc3)o2)sc2c1CCC2` was 90.4%; that for `O=C(c1cccnc1NCc1ccccc1)N1CCOCC1` was 93%. The value for `O=C1CC(N2CCN(c3cccc(C(F)(F)F)c3)CC2)C(=O)N1c1ccccc1` (stereo not given) was 90%.

With `Cc1ccc(N=C2NC(=O)CS2)c(C)c1`, the viability worked out at 96.7%. `O=C(NCc1cccs1)C1CCCN(c2ncccn2)C1` (stereo not given): the viability was determined as 85.9%. Next, `Cc1cc2ncn(N)c2cc1C`: 98.3%.

Regarding `COc1ccccc1N1CCN(C(=O)CSc2nc(-c3ccccc3)cc(=O)[nH]2)CC1`, the viability is 89.8%. Take `Cc1nn(-c2ccccc2)c(Cl)c1C(=O)NCC(=O)O`: the viability was determined as 111%. Take `COc1nc(N2CCOCC2)nc(-n2cccc2)n1`: the viability is 73.6%.

Turning to `CCSc1nnc(NC(=O)C(CC)(C(F)(F)F)C(F)(F)F)s1`, the viability was 73.4%. The value for `COC(=O)C1CCN(C(=O)NC(C)(C)C)CC1` was 87.3%; that for `Cc1nn(-c2ccc(Cl)cc2)c2sc(C(=O)N3CCN(c4ccccn4)CC3)cc12` was 57.6%; that for `COc1ccc(Oc2c(C)oc3cc(OC(=O)N4CCOCC4)ccc3c2=O)cc1` was 101%. Next, `C[C@@H]1C[C@H](O)c2cc(Cl)ccc2N1`: 79.4%; `O=C(NCCCNC1CCCCC1)c1ccc(/C=N/O)nc1`: 98.6%. The value for `CC(=O)Nc1ccc(S(=O)(=O)N2CCC(c3nc4ccccc4[nH]3)CC2)cc1` was 83.9%; that for `CCOc1ccc(S(=O)(=O)Nc2ccccc2C(=O)Nc2ccccc2N2CCOCC2)cc1` was 90.7%.

On to `O=C(c1ccc(COc2c(F)c(F)c(F)c(F)c2F)o1)N1CCOCC1`, for which the viability was 80.3%. For the compound `CC(C)[C@H](NC(=O)NC1CCCC1)C(=O)O`, the viability is 89%.

`CCOC(=O)C(C)(C)Sc1nc2c(cnn2-c2ccc(C)cc2)c(=O)[nH]1`: the viability turned out to be 96.3%. The value for `COc1ccccc1NC(=O)c1ccc(COc2ccccc2OC)o1` was 91.3%; that for `O=C(NCc1ccccn1)Nc1ccc2c(c1)OCO2` was 87.4%.

In the case of `CCSc1nnc(NC(=O)CSc2ncccn2)s1`, the viability amounted to 84.5%.

Turning to `O=C(OCc1nnc(-c2ccc(Cl)cc2)o1)c1ccc(=O)n(Cc2ccccc2)n1`, the viability was found to be 82.1%. As to `COc1ccc(C(=O)NCCn2ccc3ccccc32)c(OC)c1`, the viability is 87.9%. Next, `O=C(NCc1cccs1)C1CCN(S(=O)(=O)c2cccs2)CC1`: 74.6%; `CCC(C)n1[nH]c(=O)c2c(C)cc(C)nc21` (stereo not given): 88.9%; `CC1(C)OC(=O)C(=CNC(CCC(N)=O)C(=O)O)C(=O)O1` (stereo not given): 101%.

For the compound `O=c1c(CN2CCN(Cc3ccccc3)CC2)coc2ccc(Cl)cc12`, the viability came out at 83.3%. Next, `Cn1c(=O)[nH]c2cc3ccccc3cc21`: 79.1%.

Turning to `COc1ccc(-c2[nH]nc3c2C(c2ccccc2OC(=O)N2CCOCC2)C(C#N)=C(N)O3)cc1` (stereo not given), the viability was 87%.

For `COC(=O)C1=C(N)Oc2cc(C)[nH]c(=O)c2C1c1ccncc1` (stereo not given), the viability was 87.3%. The value for `CCn1c2ccccc2c2cc(NC(=O)CSc3nnc(C4CC4)n3Cc3ccco3)ccc21` was 95.2%; that for `O=C(CSc1nc2ncccc2[nH]1)Nc1ccc2c(c1)OCCO2` was 82.4%; that for `CCSc1nnc(NC(=O)c2nn(C(C)C)c(=O)c3ccccc23)s1` was 88.7%.

Source of the values: PubChem BioAssay.
